This is an account of results in PubChem BioAssay (NCI).

Molecules are shown by their SMILES. Compounds without any hit were thinned out: in the full panel of roughly 83,000, 20% have a hit.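 96-well plates, one dose, 48 hours. Percent growth reported; active if below 10.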 A number with no mark means an inactive call. Calls of active or inactive are those of the source.

What all share (experiment): NCI-60 one-dose screen, 48 h (100 = growth as untreated, 0 = no growth, -100 = all killed)
Conditions in all cases: 10 µM unless noted

The test system of assay [1] is NCI-H23 lung.
Assay [2] deals with NCI-H226 lung.
Assay [3] concerns NCI-H322M lung.
Assay [4] relates to HOP-62 NSCLC.
The test system of assay [5] is NCI-H460 lung.
Assay [6] relates to HOP-92 NSCLC.
The subject of assay [7] is NCI-H522 lung.
Assay [8] relates to A549/ATCC NSCLC.
Assay [9] deals with 786-0 renal.
Assay [10] concerns COLO 205 colon.

For the compound `OC(COc1ccccc1Cl)COc1ccccc1Cl`, the growth in assay [1] was 94.1%; in assay [2] it was 95.3%; in [3], 110%; in assay [4] it was 117%; in assay [5], 107%; in assay [6], 102%. Also, the growth in assay [7] was 88.3%; in [8], 93.2%; in assay [9], 103%; in assay [10], 112%.
For `Cc1ccc(NS(=O)(=O)c2ccc3c(c2)C(=O)CC(c2ccc(C(=O)C(C)C)cc2)N3)cc1C` (stereo not given), the growth in assay [1] is 44.1%; in assay [2], 57.7%; in assay [3], 67.2%; in assay [4] it was 69.1%; in assay [5] it was 53.9%; in assay [6], 67.9%. The growth in [7] was 60.5%; in [8], 52.4%; in [9] it was 86.3%; in assay [10], 59.4%.
`Cc1ccc2c(c1)Sc1c(ccc3ccccc13)N2`: the growth was 74.7% in [1]; 75.4% in assay [2]; 90% in assay [3]; -2.75% (active) in assay [4]; 20.8% in assay [5]; 75.3% in [6]. For the same compound, the growth in assay [7] was 61.3%; in assay [8], 59%; in [9] it was 18.1%; in assay [10] it was 91.5%.
For `COc1cccc(-c2nn(-c3ccccc3)cc2-c2ccnc(NCCNC(=O)Nc3ccccc3)c2)c1`, the growth in assay [1] is 62.5%; in assay [2], 63.9%; in [3], 89.8%; in [4], 58.7%; in assay [5] it was 53.8%; in assay [6] it was 33%. The growth in [7] is 47.6%; in [8], 30.4%; in [9], 43.2%; in [10], 50.4%.
On to `N#Cc1c(-c2cccc(Cl)c2)cc(-c2cccc(Cl)c2)[nH]c1=O`, for which the growth in [1] was 79.8%; in assay [2], 94%; in assay [3], 87.2%; in [4] it was 71.3%; in [5], 77.1%; in assay [6], 44%. For the same compound, the growth in [7] is 64.4%; in [8], 61.9%; in assay [9] it was 87.6%; in assay [10] it was 108%.
As for `Cc1ccc(S(=O)(=O)NCC[C@@H]2C[C@H]2c2cc3ccccc3s2)cc1`, the growth in assay [1] is 93.2%; in assay [2], 87.8%; in assay [3], 101%; in assay [4] it was 108%; in assay [5], 104%; in assay [6] it was 101%. Moreover, the growth in assay [7] was 85.3%; in assay [8] it was 98.5%; in assay [9], 100%; in assay [10], 120%.
In the case of `COc1ccc(-c2nc3c(c(=O)n2C(C)=O)C(c2ccc(Cl)cc2)c2sc4c(Cl)cccc4c2O3)cc1` (stereo not given), the growth in assay [1] was 3.67% (active); in [2], 15.8%; in [3], -5.66% (active); in assay [4], -5.72% (active); in [5], -10.8% (active); in [6] it was -15.7% (active). The growth was -45.6% (active) in assay [7], -55% (active) in assay [8], -50.1% (active) in [9] and -62.3% (active) in assay [10].
In the case of `C=C1C(=O)O[C@H]2[C@H]1CC/C(COC(=O)C(=O)c1c[nH]c3ccc(OC)cc13)=C\CC[C@@]1(C)O[C@@H]21`, the growth was -28.1% (active) in [1]; -68.3% (active) in assay [2]; -70.5% (active) in [3]; -71.3% (active) in assay [4]; -53.9% (active) in assay [5]; -77.2% (active) in [6]. The growth in [7] is -61.3% (active); in [8], -62.7% (active); in assay [9], -91% (active); in assay [10], -68.6% (active).
For `CCCCc1ccc(Nc2ccc(Nc3ccc(CCCC)cc3S(=O)(=O)O)c3c2C(=O)c2ccccc2C3=O)c(S(=O)(=O)O)c1`, the growth in assay [1] is 91.3%; in assay [2] it was 79.7%; in assay [3], 96.3%; in [4], 99.5%; in assay [5], 104%; in assay [6] it was 59.4%. Also, the growth was 65% in [7], 102% in assay [8], 117% in assay [9] and 101% in [10].
As for `COc1ccc(-c2csc(C3=C(O)CN(CCCN4CCCC4=O)C3=N)n2)cc1OC`, the growth in [1] was 94.5%; in assay [2] it was 97.2%; in assay [3] it was 109%; in assay [4], 90.2%; in assay [5], 113%; in [6], 62.8%. Besides, the growth in assay [7] was 119%; in assay [8] it was 91.6%; in assay [9], 99.3%; in [10], 106%.
With `O=C1/C(=C/c2ccc(Br)cc2)C=C(c2ccccc2)N1CCc1ccccc1`, the growth is 40% in assay [1]; -1.06% (active) in assay [2]; 54.3% in assay [3]; -56.9% (active) in assay [4]; 25.6% in [5]; -13.9% (active) in assay [6]. Moreover, the growth in assay [7] was 31.2%; in [8], 8.19% (active); in assay [9], -8.73% (active); in assay [10] it was 30.4%.
Regarding `CCCCCCCCCCCCCCCCCCOc1ccccc1CC(=O)OCCC[N+](C)(C)C`, the growth was 46.4% in assay [1]; 78% in assay [2]; 84.3% in assay [3]; 67.1% in [4]; 80.1% in assay [5]; 39.6% in assay [6]. Further, the growth was 36.3% in [7], 54.2% in [8], 50.7% in assay [9] and 16.7% in assay [10].
As for `COc1cc2c(cc1-c1c(C)noc1C)ncc1nc(C3CCC(F)(F)CC3)n(C3CCC(OC(F)F)CC3)c12` (stereo not given), the growth in [1] was 68.3%; in assay [2] it was 66.7%; in assay [3], 47.7%; in [4], 37.1%; in [5], 62.6%; in assay [6], 12.9%. The growth in [7] is 12.5%; in [8], 64.1%; in assay [9], 53.4%; in assay [10] it was 28.4%.
Regarding `Nc1ccc2c(c1)c(N)nn2C(=O)Nc1ccc(Cc2ccccc2)cc1`, the growth in assay [1] is 82.1%; in assay [2], 72.5%; in assay [3], 81.2%; in assay [4], 82.7%; in assay [5], 44.5%; in [6] it was 98.2%. Also, the growth was 88.3% in assay [7], 52.3% in [8], 84.3% in assay [9] and 107% in assay [10].
